Measurements taken from PMC5540273 (PLoS ONE, 2017).

What was measured:
Conditions in all cases: concentration: 1 μM, replicates: in singlicate; n = 1
BTK = test system: BTK
BUB1 = test system: BUB1
CAMK1B = test system: CAMK1B
CAMK1D = test system: CAMK1D
CAMK1G = test system: CAMK1G
CAMK1 = test system: CAMK1
CAMK2A = test system: CAMK2A
CAMK2B = test system: CAMK2B
CAMK2D = test system: CAMK2D
CAMK2G = test system: CAMK2G
CAMK4 = test system: CAMK4
CAMKK1 = test system: CAMKK1
CAMKK2 = test system: CAMKK2
CASK = test system: CASK
CDC2L1 = test system: T1, CDC2L1
T1 construct: gene CDK11B

CDC2L2 = test system: CDC2L2
CDC2L5 = test system: T2, CDC2L5
T2 construct: gene CDK13

CDK11 = test system: T3, CDK11
T3 construct: gene CDK19

CDK2 = test system: CDK2
CDK3 = test system: CDK3
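Further: KINOMEscan kinase panel screen.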

| SMILES | %Inh (BTK) | %Inh (BUB1) | %Inh (CAMK1B) | %Inh (CAMK1D) | %Inh (CAMK1G) | %Inh (CAMK1) | %Inh (CAMK2A) | %Inh (CAMK2B) | %Inh (CAMK2D) | %Inh (CAMK2G) | %Inh (CAMK4) | %Inh (CAMKK1) | %Inh (CAMKK2) | %Inh (CASK) | %Inh (CDC2L1) | %Inh (CDC2L2) | %Inh (CDC2L5) | %Inh (CDK11) | %Inh (CDK2) | %Inh (CDK3) |
| --- | --- | --- | --- | --- | --- | --- | --- | --- | --- | --- | --- | --- | --- | --- | --- | --- | --- | --- | --- | --- |
| O=C1NC(=O)C(c2ccc(Cl)cc2)=C1Nc1ccc(O)cc1 [SB-340867] | 0% | 0% | 0% | 99.8% | 0% | 100% | 0% | 0% | 0% | 6% | 0% | 0% | 0% | 4% | 0% | 0% | 0% | 0% | 0% | 4% |
| COc1ccc(CSc2nnc(-c3ccc4ncsc4c3)o2)cc1C(F)(F)F | 0% | 0% | 0% | 23% | 2% | 1% | 0% | 0% | 0% | 0% | 0% | 0% | 0% | 10% | 0% | 0% | 35% | 37% | 1% | 0% |
| Cc1c(Cn2c3ccccc3n3c(=O)cc(N4CCOCC4)nc23)cccc1C(F)(F)F [GSK2306394] | 0% | 3% | 13% | 20% | 0% | 5% | 0% | 0% | 9% | 7% | 8% | 69% | 5% | 0% | 100% | 0% | 0% | 0% | 0% | 0% |
| Cc1ccc(NC(=O)Nc2ccccc2F)cc1-c1ccc(C(=O)Nc2ccncc2)cc1 [GSK1398477] | 0% | 0% | 59% | 33% | 16% | 29% | 0% | 0% | 14% | 37% | 5% | 15% | 31% | 17% | 8% | 10% | 0% | 12% | 0% | 24% |
| Nc1cccc(-c2ccc3c(N)n[nH]c3c2)n1 [GSK2192730] | 0% | 0% | 0% | 30% | 9% | 29% | 0% | 0% | 20% | 31% | 0% | 27% | 22% | 14% | 0% | 22% | 0% | 3% | 0% | 7% |
| Cc1ccc(NC(=O)Nc2ccc(Cl)c(C(F)(F)F)c2)cc1-c1ccc(C(=O)Nc2ccncc2)cc1 [GSK1398470] | 0% | 9% | 2% | 15% | 12% | 17% | 0% | 4% | 13% | 25% | 0% | 0% | 0% | 0% | 0% | 20% | 0% | 11% | 0% | 0% |
| CC(C)c1ccc(O)cc1Nc1ccnc2ccc(C(F)(F)F)cc12 [GW482059] | 0% | 13% | 27% | 0% | 0% | 0% | 0% | 0% | 0% | 1% | 14% | 0% | 0% | 0% | 0% | 5% | 0% | 0% | 0% | 0% |
| CNc1nc(-c2ccc3c(N)n[nH]c3c2)cc(N2C[C@@H](C(=O)NC3CCCCC3)OC[C@H]2C)n1 [GSK2375584] | 7% | 36% | 0% | 20% | 0% | 19% | 0% | 0% | 15% | 34% | 0% | 21% | 35% | 12% | 0% | 25% | 0% | 16% | 0% | 0% |
| COc1nccc(-c2c(-c3ccc(F)cc3)ncn2CCCN2CCOCC2)n1 [SB-282852] | 33% | 0% | 29% | 0% | 0% | 0% | 0% | 0% | 0% | 0% | 17% | 10% | 3% | 8% | 0% | 0% | 28% | 3% | 0% | 6% |
| CNc1nc(-c2ccc3c(N)n[nH]c3c2)cc(N2C[C@@H](C(=O)Nc3ccccc3)CC[C@H]2C)n1 [GSK2298859] | 0% | 22% | 6% | 25% | 6% | 28% | 87% | 82% | 21% | 21% | 0% | 21% | 29% | 24% | 0% | 21% | 0% | 0% | 0% | 0% |
| Cc1ccccc1-c1cc(-c2c[nH]nc2-c2ccccn2)ccn1 [GW680061] | 3% | 35% | 0% | 16% | 0% | 9% | 0% | 0% | 0% | 11% | 0% | 0% | 0% | 25% | 0% | 9% | 0% | 2% | 0% | 17% |
| Cc1cccc2c(-c3ccncn3)c(-c3ccc(F)cc3)nn12 [GW515532] | 0% | 65% | 9% | 0% | 0% | 5% | 0% | 0% | 0% | 0% | 0% | 0% | 0% | 0% | 0% | 3% | 0% | 0% | 0% | 3% |
| CC(=O)c1cccc(NC(=O)NC2CCN(c3ccnc(Nc4ccc(F)cc4)n3)C2)c1 (stereo not drawn) [GSK1379710] | 0% | 33% | 39% | 16% | 7% | 20% | 0% | 0% | 4% | 32% | 0% | 26% | 24% | 6% | 0% | 17% | 0% | 80% | 8% | 6% |
| O=c1cc(N2CCOCC2)nc2n(Cc3ccccc3F)ccn12 [GSK2297428] | 0% | 0% | 0% | 16% | 5% | 15% | 0% | 0% | 7% | 15% | 0% | 5% | 3% | 79% | 0% | 12% | 0% | 0% | 0% | 0% |
| FC(F)(F)c1ccccc1-c1cc(-c2c[nH]nc2-c2ccccn2)ccn1 [GW679396] | 0% | 0% | 29% | 12% | 8% | 21% | 0% | 0% | 9% | 29% | 0% | 5% | 21% | 17% | 0% | 0% | 0% | 0% | 0% | 0% |
| O=C(Nc1n[nH]c2cc(-c3ccsc3)ccc12)C1CC1 [SB-732932] | 10% | 20% | 2% | 0% | 23% | 30% | 20% | 11% | 12% | 15% | 0% | 9% | 0% | 23% | 13% | 3% | 47% | 5% | 57% | 38% |
| NS(=O)(=O)c1cccc(N/C=C2\C(=O)Nc3ccc(S(=O)(=O)Cc4c(Cl)cccc4Cl)cc32)c1 [GSK398099] | 0% | 34% | 23% | 17% | 26% | 27% | 0% | 0% | 26% | 16% | 0% | 72% | 60% | 27% | 0% | 9% | 0% | 0% | 0% | 24% |
| CC(=O)c1c(C)c2cnc(Nc3ccn(C)n3)nc2n(C2CCCC2)c1=O | 0% | 2% | 8% | 0% | 1% | 0% | 0% | 0% | 13% | 9% | 0% | 7% | 13% | 12% | 0% | 100% | 0% | 2% | 3% | 0% |
| Cc1c(Cn2c(C)c(C)n3c(=O)cc(N4CCOCC4)nc23)cccc1C(F)(F)F [GSK2328680] | 0% | 2% | 0% | 5% | 2% | 7% | 0% | 0% | 0% | 15% | 0% | 0% | 10% | 16% | 0% | 14% | 0% | 0% | 2% | 7% |
| Fc1ccc(-c2nc[nH]c2-c2ccncc2)cc1 [SB-217360] | 0% | 84% | 0% | 10% | 0% | 0% | 0% | 0% | 0% | 0% | 0% | 0% | 1% | 13% | 0% | 0% | 0% | 0% | 0% | 0% |
| COc1ccc(Nc2nccc(N3CCC(NC(=O)c4cc5ccccc5s4)C3)n2)cc1 (stereo not drawn) [GSK1379738] | 0% | 49% | 0% | 5% | 67% | 17% | 0% | 0% | 59% | 11% | 0% | 11% | 2% | 21% | 0% | 17% | 0% | 41% | 0% | 12% |
